From PubChem BioAssay (NCI)
The panel holds about 83,000 compounds, 20% with a hit somewhere; the sample as a whole holds those more often.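 Negative percent growth values reflect cell death: -40 means 40% of the cells present at the start died, and -100 means all died.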 A number with no mark means an inactive call. The source made the active and inactive calls. How the source made its calls: active means growth percent below 10; inactive means the rest.

Experiments:
Assay in all cases: NCI-60 one-dose screen, 48 h (100 = growth as untreated, 0 = no growth, -100 = all killed)
Conditions in all cases: 10 µM
HCT-15 colon = system: HCT-15 colon
HT29 colon = system: HT29 colon
SNB-75 CNS = system: SNB-75 CNS
SNB-19 CNS = system: SNB-19 CNS
U251 CNS = system: U251 CNS
PC-3 prostate = system: PC-3 prostate
SK-MEL-5 melanoma = system: SK-MEL-5 melanoma
UACC-62 melanoma = system: UACC-62 melanoma
LOX IMVI melanoma = system: LOX IMVI melanoma
SK-MEL-28 melanoma = system: SK-MEL-28 melanoma
SK-MEL-2 melanoma = system: SK-MEL-2 melanoma
EKVX NSCLC = system: EKVX NSCLC
SN12C renal = system: SN12C renal
UO-31 renal = system: UO-31 renal
TK-10 renal = system: TK-10 renal
ACHN renal = system: ACHN renal
CAKI-1 renal = system: CAKI-1 renal
A498 renal = system: A498 renal
CCRF-CEM leukemia = system: CCRF-CEM leukemia
MOLT-4 leukemia = system: MOLT-4 leukemia

Structure (SMILES)	growth (HCT-15 colon)	growth (HT29 colon)	growth (SNB-75 CNS)	growth (SNB-19 CNS)	growth (U251 CNS)	growth (PC-3 prostate)	growth (SK-MEL-5 melanoma)	growth (UACC-62 melanoma)	growth (LOX IMVI melanoma)	growth (SK-MEL-28 melanoma)	growth (SK-MEL-2 melanoma)	growth (EKVX NSCLC)	growth (SN12C renal)	growth (UO-31 renal)	growth (TK-10 renal)	growth (ACHN renal)	growth (CAKI-1 renal)	growth (A498 renal)	growth (CCRF-CEM leukemia)	growth (MOLT-4 leukemia)
Cn1c(O)c(N=Nc2nc(-c3cc4ccccc4oc3=O)cs2)c2cc(Br)ccc21	88.5%	118%	54.7%	12.5%	21.3%	102%	96%	65%	56.7%	99.8%	31.8%	65.4%	73.8%	77.9%	56.8%	35.4%	75.7%	16.5%	97.7%	104%
COc1ccc(C2N(c3ccc(Br)cc3)N=C(C(C)=O)N2[C@H]2[C@H](OC(C)=O)O[C@H](COC(C)=O)[C@@H](OC(C)=O)[C@@H]2OC(C)=O)cc1 (stereo not given in full)	61.4%	75.2%	74.7%	78.2%	74.8%	43.2%	77.7%	56.9%	71.1%	86.4%	77.9%	59.4%	79.7%	44.5%	68.9%	61.1%	70.8%	61.3%	78.8%	54.6%
Cc1ccc(-c2nc(Nc3ccc(S(N)(=O)=O)cc3)c3ccccc3n2)cc1	1.3% (active)	14.6%	87.6%	60.6%	49.7%	39.5%	74.4%	78.5%	-71.5% (active)	75.8%	99.9%	65.9%	68.7%	54.5%	104%	42.8%	36.5%	61.3%	25.7%	11.2%
COc1ccc2[nH]c(=O)c(CSc3ccc(Nc4nccc(-c5ccc(Cl)cc5)n4)cc3)cc2c1	97%	104%	110%	71.6%	94.2%	83.2%	98.4%	105%	89%	109%	94.3%	86.8%	83.7%	85.5%	124%	90.3%	76.3%	141%	96.7%	84.4%
Brc1ccc(N/N=C/c2c[nH]c3ccccc23)nc1	8.57% (active)	14%	26.7%	43.9%	19.9%	20%	51.8%	54.8%	-2.43% (active)	63.6%	83.6%	24.4%	15.3%	2.76% (active)	70%	27.5%	25.9%	43%	6.57% (active)	18%
O=C1Nc2ccc(Cl)cc2/C1=C/c1ccc(OCc2ccccn2)cc1	35.7%	67.5%	113%	50.7%	23.7%	62.1%	89.5%	66.7%	56.5%	100%	111%	65.7%	44.5%	59.6%	90.1%	57%	61.6%	45.1%	83.2%	46.8%
CCOC(=O)C1=C(N)N(c2ccc(C)cc2)C2=C(C(=O)CC(C)(C)C2)C1c1ccccc1OC (stereo not given)	98.4%	116%	105%	93.1%	104%	93.5%	100%	89.8%	104%	104%	110%	92.2%	99.6%	78.7%	107%	103%	97.7%	102%	99%	106%
CCOC(=O)C(Cc1ccccc1)N1C(=O)/C(=C/N2N=C(c3ccc(OC)cc3)CC2c2ccc3ccccc3c2)SC1=S (stereo not given)	-67.4% (active)	-2.97% (active)	40.6%	14.9%	-26.8% (active)	18.9%	-98.2% (active)	-76.7% (active)	-100% (active)	9.31% (active)	-64.1% (active)	-7.27% (active)	8.88% (active)	16.2%	24.8%	23.2%	24.8%	-13.3% (active)	5.96% (active)	4.16% (active)
COc1cc(/C=C/C(=O)c2ccc(NC(=O)CN3C(=O)NC(C)(c4ccccc4)C3=O)cc2)cc(OC)c1OC (stereo not given)	11.8%	-2.37% (active)	83.8%	42.6%	-15.7% (active)	31.9%	44.7%	41.6%	-46.1% (active)	49.8%	86%	73.2%	10.7%	73.9%	98.6%	56%	75.3%	132%	7.14% (active)	1.84% (active)
Nc1nc(Nc2ccccc2)nn1Cc1c(Cl)cccc1Cl	37.5%	54.4%	67.5%	58%	53.8%	27.4%	23.5%	33.5%	16.3%	55.5%	49.2%	20.2%	44.5%	11.8%	53.8%	13.9%	27.9%	-3.12% (active)	26.5%	18.6%
COc1ccc(-c2ccc(/C=N/NC(=O)c3[nH]c4ccc(Br)cc4c3-c3ccccc3)s2)cc1	68.4%	84.5%	88.1%	73.8%	35.9%	91.7%	106%	45.9%	75.5%	105%	106%	110%	74.9%	86.4%	127%	106%	94.8%	131%	88%	87.6%
CSc1nc(-c2cccc(C)c2)c2cc(-c3ccccc3)n(C)c2n1	15.3%	9.09% (active)	-2% (active)	30.2%	17.4%	21.7%	-44.7% (active)	11.1%	21.4%	34.7%	12.2%	18.4%	20%	29.8%	58.1%	32.4%	26.2%	65.5%	17.5%	16.8%
CC(=O)NNc1ccc2nnc(-c3ccc(Br)cc3)n2n1	93.8%	103%	121%	92%	93.3%	93.6%	95.4%	87.9%	100%	106%	104%	81.7%	105%	82.1%	103%	101%	90.3%	83.4%	40.1%	92.3%
O=C(c1ccc(Cl)cc1)C1[C@H](c2ccccc2Br)[C@@H](c2ccccc2)NC12C(=O)Nc1ccc(Cl)cc12 (stereo not given in full)	8.84% (active)	-14.6% (active)	36.5%	33.6%	6.14% (active)	38.1%	15.9%	22%	-91% (active)	55.4%	13.8%	16.5%	-58.6% (active)	16.5%	42.5%	9.92% (active)	8.98% (active)	72.4%	18.8%	18%
COc1ccc2[nH]cc(/C=N/Nc3ccc(Br)cn3)c2c1	6.98% (active)	23.3%	43.7%	51.2%	20.1%	23%	21.9%	51.3%	7.7% (active)	61.5%	73.5%	22.9%	23.7%	11%	54%	26.7%	30.9%	50.7%	11.2%	24.6%
